KCNQ2 block: KCNQ2 (rat) channel inhibition. O88943. CHO-K1 KCNQ2, FluxOR thallium flux, 20 min; stronger effect = lower value. B-score at 10 µM. 310,000 compounds, 1.1% hits. AID 2156;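 active = fluorescence ratio B-score at most minus 3 library SDs, with starting brightness B-score within 2 library SDs, cut at about -5.5 in these data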
KCNQ2 enhance: KCNQ2 (rat) channel potentiation | B-score at 10 µM | CHO-K1 KCNQ2, FluxOR thallium flux fluorescence; stronger effect = higher value | O88943 | 310,000 compounds, 0.54% hits;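 active = fluorescence ratio B-score at least 3 SD of library B-scores, with initial fluorescence B-score within 3 of them, cut at about 5.3 in these data; same plate scores as AID 2156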;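 also: B-score of peak minus minimum over baseline fluorescence ratio after K+ and Tl+ stimulus; positive B-score means potentiation of KCNQ2 with more thallium influx and brighter signal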
Kir21 conf inh: confirmation of mouse Kir2.1 potassium channel inhibitors; shares compounds with KCNQ2 enhance; Kir2.1-expressing cells, FluxOR thallium flux fluorescence; stronger effect = lower value; Tl flux remaining, % of negative control (stronger effect = lower value), % at 10 µM; 2,300 compounds, 41% hits; AID 2032;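 active = Primary-screen hit whose thallium flux fell at least 3 control SD below untreated wells in both duplicates, with normal baseline fluorescence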;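 also: 0% = blank wells without stimulus and 100% = stimulated no-compound controls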
HEK293 Tl flux: parental HEK293 activity in Kir2.1 inhibitor counter-screen; 2,300 compounds, 19% hits; parental HEK293 cells, FluxOR thallium flux fluorescence; 0% = unstimulated blank wells; FluxOR signal as % of negative control (100 = no effect), % at 10 µM; shares compounds with KCNQ2 enhance;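 active = dye signal at least 3 control SD above or below untreated wells in both duplicates, raw fluorescence within 3, either direction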;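 also: percent is based on the flux ratio of peak minus minimum fluorescence over baseline F0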
CHO-K1 Tl ctr: counter-screen for KCNQ2 potentiators: effect in parental CHO-K1 cells. shares compounds with KCNQ2 enhance. FluxOR thallium flux fluorescence; zero = vehicle mean+3SD, 100% = vehicle-minus-blank window. activity increase over 3SD of controls, % at 10 µM. 1,200 compounds, 43% hits. AID 2282;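 active = signal rise of at least 3 SD above the untreated control mean, in both duplicate wells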;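 also: counter screen of KCNQ2 potentiator hits so any rise reflects channel-independent effects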
KCNQ1 sel pot: tests whether KCNQ2 potentiators also act on human KCNQ1. shares compounds with KCNQ2 enhance. activation over 3SD threshold, % at 10 µM. 1,200 compounds, 28% hits. CHO KCNQ1 stable, FluxOR thallium flux fluorescence; beyond 3SD, as % of vehicle-control signal. AID 2283;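 active = fluorescence ratio rise of at least 3 SD of vehicle wells above their mean, in both replicate wells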;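 also: 0% = vehicle mean plus 3 SD and 100% = vehicle minus unstimulated blank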
KCNQ2 pot confirm: rat KCNQ2 channel potentiator confirmation; shares compounds with KCNQ2 enhance; CHO-KCNQ2 cells, FluxOR thallium flux fluorescence; potentiation, less the hit threshold, % at 10 µM; 1,200 compounds, 68% hits;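 active = fluorescence ratio rising 3 SD or more over the vehicle control mean in both replicates, plus primary screen hit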;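 also: peak minus minimum thallium fluorescence divided by baseline after K/Tl stimulus; 0% = vehicle mean plus 3 SD and 100% = vehicle minus unstimulated blank difference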
Kir2-1 sel: selectivity of KCNQ2 potentiators: effect on mouse Kir2.1; shares compounds with KCNQ2 enhance; HEK293 Kir2.1, FluxOR thallium flux fluorescence; activity over 3SD threshold, % at 10 µM; 1,200 compounds, 2% hits; AID 2345;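 active = fluorescence ratio rise of at least 3 SD above the vehicle-control mean, seen in both replicates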;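 also: 0% = vehicle mean plus 3 SD and 100% = vehicle minus no-stimulus blank window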
KCNQ2 W236L pot: potentiates the retigabine-insensitive rat KCNQ2 W236L mutant channel; 940 compounds, 10% hits; current increase over 3SD of negative controls (%), stronger effect = higher value, % at 25 µM; CHO KCNQ2-W236L, automated patch clamp current; shares compounds with KCNQ2 enhance;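 active = current increase at least 3 SD of the untreated controls above them in both duplicate recordings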
Target sequence (O88943 whole entry W236L, looked up): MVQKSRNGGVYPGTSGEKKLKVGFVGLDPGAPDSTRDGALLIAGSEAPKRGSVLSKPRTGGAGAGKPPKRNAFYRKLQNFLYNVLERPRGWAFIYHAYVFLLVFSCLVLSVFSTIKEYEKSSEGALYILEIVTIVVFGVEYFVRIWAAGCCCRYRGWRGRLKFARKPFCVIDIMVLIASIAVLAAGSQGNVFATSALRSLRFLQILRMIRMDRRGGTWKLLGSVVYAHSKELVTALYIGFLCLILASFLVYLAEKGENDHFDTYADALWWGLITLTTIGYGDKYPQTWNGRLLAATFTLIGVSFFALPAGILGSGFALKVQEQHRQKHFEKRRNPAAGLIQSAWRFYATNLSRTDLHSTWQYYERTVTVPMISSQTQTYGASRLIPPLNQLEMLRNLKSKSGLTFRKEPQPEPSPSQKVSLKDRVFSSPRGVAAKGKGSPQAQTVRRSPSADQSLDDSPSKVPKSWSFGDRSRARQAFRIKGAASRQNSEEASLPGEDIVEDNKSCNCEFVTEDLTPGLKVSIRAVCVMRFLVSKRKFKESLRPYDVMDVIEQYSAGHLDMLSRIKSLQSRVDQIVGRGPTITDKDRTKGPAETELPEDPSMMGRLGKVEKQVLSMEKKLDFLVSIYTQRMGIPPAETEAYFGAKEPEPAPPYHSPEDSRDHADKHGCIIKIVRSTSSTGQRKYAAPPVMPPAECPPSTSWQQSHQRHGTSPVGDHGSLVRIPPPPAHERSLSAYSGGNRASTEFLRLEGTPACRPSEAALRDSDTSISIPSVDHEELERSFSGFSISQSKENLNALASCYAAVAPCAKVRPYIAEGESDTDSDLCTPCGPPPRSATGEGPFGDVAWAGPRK
Starred values were filed as active, the others as inactive; i = inactive; · = no result shown. Most compounds without a hit are left out; they make up all but 1.6% or so of the library.

SMILES	KCNQ2 block	KCNQ2 enhance	Kir21 conf inh	HEK293 Tl flux	others
CSc1ccccc1Nc1ncnc(N)n1	i	0.23	·	·
C/C=C/c1ccc(OCCCCN(C)Cc2ccccc2)c(OC)c1	i	·	22%*	i
COc1ccccc1NC(=O)Cc1ccc(-c2ccccc2)cc1	i	·	·	·
Cc1noc(C)c1COc1ccc(C(=O)OCC(=O)Nc2c(C)n(C)n(-c3ccccc3)c2=O)cc1	i	0.51	·	·
O=[N+]([O-])c1c(NCCO)cc(N2CCCCCC2)c2nonc12	i	·	·	·
Cc1ccc(CNC(=S)NC2CCCCC2)cc1	i	6.4*	i	i	CHO-K1 Tl ctr=-6;KCNQ1 sel pot=-16;KCNQ2 pot confirm=7.2*;Kir2-1 sel=-48;KCNQ2 W236L pot=i
CCCn1c(=S)[nH]c2ccccc2c1=O	i	1.2	·	·
Cc1cc(C)c(OCCCCNCc2ccccc2)c(Cl)c1	i	·	12%*	i
Cc1cc2ncn(-c3ncnc4sc5c(c34)CCCC5)c2cc1C	i	·	·	·
CCn1c(=O)c(C(=O)Nc2ccccc2S(N)(=O)=O)c(O)c2ccccc21	i	8*	i	i	CHO-K1 Tl ctr=53*;KCNQ1 sel pot=-11;KCNQ2 pot confirm=11*;Kir2-1 sel=-41;KCNQ2 W236L pot=i
CC(OC(=O)Cc1c[nH]c2ccccc12)C(=O)N(C)c1ccccc1 (stereo not given)	i	·	·	·
Cc1c(C(=O)O)cccc1-c1ccc(C=O)o1	i	·	·	·
O=C(NC(=S)NCCO)c1sc2ccccc2c1Cl	i	·	·	·
COc1ccc(C[C@H]2CN3C(=NC[C@H]3Cc3ccccc3)N2CCNC(=O)c2ccc(C)c(Br)c2)cc1	i	·	28%*	i
C#CCSc1n[nH]c(=O)n1-c1cccc(C(F)(F)F)c1	i	·	·	·
CN(CC(=O)NCCc1ccc(F)cc1)Cc1ccc(Br)cc1	-5.7*	-5.7	58%*	i
O=C(Cn1ncc2c3ccccc3n(Cc3ccccc3)c2c1=O)N1CCN(c2ccccn2)CC1	i	7.5*	i	i	CHO-K1 Tl ctr=-13;KCNQ1 sel pot=42*;KCNQ2 pot confirm=20*;Kir2-1 sel=-35;KCNQ2 W236L pot=i
Cc1ccc(NC(=O)c2ccccc2OCC(=O)c2ccccc2)cc1	i	·	·	·
Cc1ccc(SCC(=O)Nc2ccc(F)cc2[N+](=O)[O-])cc1C	i	0.31	·	·
O=C(O)COc1ccc(/C=C/c2nc(-c3ccccc3O)n[nH]2)cc1	i	0.1	·	·
Cc1ccc(NC(=O)COc2ccccc2CNC(C)(C)CC(C)(C)C)cc1	i	·	44%*	i
NS(=O)(=O)c1ccc(CCNCc2ccccc2OCc2ccc(Cl)cc2)cc1	i	4.3	44%*	i
COc1ccccc1-c1nnc(Nc2nc3c(OC)cccc3s2)o1	i	·	·	·
Cc1ccccc1N1CCN(C2CCCN(C(=O)c3cnsn3)C2)CC1 (stereo not given)	i	·	·	·
COC(=O)c1ccc(CNC(=O)c2ccc(COc3ccccc3)cc2)cc1	i	·	·	·
SMILES	KCNQ2 block	KCNQ2 enhance	Kir21 conf inh	HEK293 Tl flux	others
OCc1cc(C(O)CNCCCCCCOCCCCc2ccccc2)ccc1O (stereo not given)	i	0.73	32%*	i
CCOc1ccccc1N(CC(=O)NCCSc1ccccc1)S(C)(=O)=O	i	·	·	·
COc1ccc(-c2cc(C(F)(F)F)nc(SCC(=O)NCCCN3CCOCC3)n2)cc1	i	·	·	·
CCc1ccc(O)c(CNCCNCc2cc(CC)ccc2O)c1	i	2.8	50%*	i
O=[N+]([O-])c1ccc(C(O)C23CN4CN(CN(C4)C2)C3)cc1 (stereo not given)	i	0.37	·	·
OCOCCCn1c(C2CCCN2c2nc(-c3ccc(F)cc3)cs2)nc2cc(Cl)c(N3CCCCC3)cc21 (stereo not given)	i	6.9*	i	i	CHO-K1 Tl ctr=58*;KCNQ1 sel pot=-18;KCNQ2 pot confirm=-4;Kir2-1 sel=-24
COc1ccc(/C=C2\CCC/C(=C\C=N\N(C)C)C2=O)cc1	i	·	·	·
COc1cc(/C=C/c2ccc3cccc(O)c3n2)cc(OC)c1OC	i	5.3*	i	i	CHO-K1 Tl ctr=8.5*;KCNQ1 sel pot=0.7*;KCNQ2 pot confirm=-11;Kir2-1 sel=-25
COc1ccc(C[C@H]2CN3C(=NC[C@@H]3Cc3ccccc3)N2CCNC(=O)CCC2CCCCC2)cc1	i	·	40%*	i
CC(C)(C)c1ccc(-c2nc(-c3ccncc3)no2)cc1	i	7*	i	i	CHO-K1 Tl ctr=54*;KCNQ1 sel pot=-13;KCNQ2 pot confirm=46*;Kir2-1 sel=-36;KCNQ2 W236L pot=i
Cc1ccc2c(c1)c1c3n2CCN(C(=O)CN2CCN(C)CC2)C3CCC1 (stereo not given)	i	·	·	·
O=C(Cc1ccc(F)cc1)Nc1ccccc1N1CCCC1	i	11*	59%*	i	CHO-K1 Tl ctr=2.5*;KCNQ1 sel pot=-10;KCNQ2 pot confirm=48*;Kir2-1 sel=-81;KCNQ2 W236L pot=i
O=C(CC1CCCC1)Nc1ccc2c(c1)CCC2	i	26*	i	i	CHO-K1 Tl ctr=-48;KCNQ1 sel pot=-16;KCNQ2 pot confirm=80*;Kir2-1 sel=-39;KCNQ2 W236L pot=i
COc1ccc(NC(=O)CSCC(=O)Nc2cc(Cl)ccc2N2CCCC2)cc1	i	7.1*	i	i	CHO-K1 Tl ctr=-7;KCNQ1 sel pot=66*;KCNQ2 pot confirm=6.3*;Kir2-1 sel=-44;KCNQ2 W236L pot=i
NC(=O)C1(N2CCCCC2)CCN(CC(=O)Nc2ccc(Oc3ccccc3)cc2)CC1	i	0.6	·	·
Cc1ccc(C(=O)Nc2ccc(N3CCOCC3)cc2N2CCOCC2)cc1	i	·	·	·
Cc1ccccc1CC1(CO)CCCN(C(=O)c2cc(Cl)ccc2F)C1 (stereo not given)	i	0.43	·	·
O=C(NCC(c1cccs1)N1CCOCC1)c1cc([N+](=O)[O-])ccc1Cl (stereo not given)	i	·	·	·
COc1ccc(/C=C/C(=O)N(C)C2(C)CCS(=O)(=O)C2)cc1 (stereo not given)	i	·	·	·
CCOC(=O)C1C(=O)C=C(c2ccc([N+](=O)[O-])cc2)CC1c1ccccc1 (stereo not given)	i	·	·	·
COc1ccc(/C=N/Nc2cc(C)nc3c(C)cccc23)cc1	i	·	·	·
O=C1C2ON(c3ccccc3)C(c3cccnc3)C2C(=O)N1Cc1ccccc1 (stereo not given)	i	·	·	·
Cc1ccc(C)c(N2CCN(C(=O)CNS(=O)(=O)c3cccs3)CC2)c1	i	·	·	·
O=C(CCCCn1c(=O)[nH]c2ccsc2c1=O)NCCc1ccccc1	i	1.2	·	·
O=C(Nc1cccc(NC(=O)c2ccco2)c1)c1cccc(Br)c1	i	1.4	·	·

High-throughput results deposited in PubChem by Johns Hopkins Ion Channel Center.
